The values that follow come from PubChem BioAssay AID2427 (National Center for Advancing Translational Sciences (NCATS), 2010).

Activity calls are given as the source filed them.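 Rule for the calls: active = melting temperature shift above 3 C; inconclusive = shift above 1 C but not above 3 C; inactive = the rest.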

15-hydroxyprostaglandin dehydrogenase [NAD(+)] (Homo sapiens), sequence (P15428 whole entry, looked up): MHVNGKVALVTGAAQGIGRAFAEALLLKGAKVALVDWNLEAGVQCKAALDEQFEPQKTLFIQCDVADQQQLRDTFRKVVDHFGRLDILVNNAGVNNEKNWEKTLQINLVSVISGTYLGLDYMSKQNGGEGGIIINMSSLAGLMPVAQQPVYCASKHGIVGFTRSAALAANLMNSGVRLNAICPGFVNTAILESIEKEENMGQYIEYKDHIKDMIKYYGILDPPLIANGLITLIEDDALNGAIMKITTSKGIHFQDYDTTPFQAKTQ

For the first assay, the target named is 15-hydroxyprostaglandin dehydrogenase [NAD(+)] (Homo sapiens) (UniProt P15428). The assay is described as follows: Thermal Shift Assay for Inhibitors of HPGD (15-Hydroxyprostaglandin Dehydrogenase). As to conditions: Recombinant HPGD thermal shift, SYPRO orange DSF, at 250 µM, stronger effect = higher value. As for the experimental part:
Assay Overview: Human 15-Hydroxyprostaglandin dehydrogenase (HPGD) catalyzes the inactivation of prostaglandin E2, and plays a major role in cancer biology by antagonizing the oncogenic potential of cyclooxygenase type 2 (COX2). Studies to assess the stability of human 15-PGDH in presence of compounds was performed as described (Niesen et al., 2007) with variations. References 1. Myung SJ, Rerko RM, Yan M, Platzer P, Guda K, Dotson A, Lawrence E, Dannenberg AJ, Lovgren AK, Luo G, Pretlow TP, Newman RA, Willis J, Dawson D, Markowitz SD. 15-Hydroxyprostaglandin dehydrogenase is an in vivo suppressor of colon tumorigenesis. Proc Natl Acad Sci U S A. 2006 Aug 8;103(32):12098-102. 2. Yan M, Rerko RM, Platzer P, Dawson D, Willis J, Tong M, Lawrence E, Lutterbaugh J, Lu S, Willson JK, Luo G, Hensold J, Tai HH, Wilson K, Markowitz SD. 15-Hydroxyprostaglandin dehydrogenase, a COX-2 oncogene antagonist, is a TGF-beta-induced suppressor of human gastrointestinal cancers. Proc Natl Acad Sci U S A. 2004 Dec 14;101(50):17468-73. 3. Yang L, Amann JM, Kikuchi T, Porta R, Guix M, Gonzalez A, Park KH, Billheimer D, Arteaga CL, Tai HH, Dubois R, Carbone DP, Johnson DH. Inhibition of Epidermal Growth Factor Receptor Signaling Elevates 15-Hydroxyprostaglandin Dehydrogenase in Non-Small-Cell Lung Cancer. Cancer Res. 2007 Jun 15;67(12):5587-5593. 4. Niesen FH, Berglund H, Vedadi M: The use of differential scanning fluorimetry to detect ligand interactions that promote protein stability. Nature protocols 2007; 2:2212-2221 NIH Chemical Genomics Center [NCGC] Structural Genomics Consortium [SGC]
HPGD was diluted to a final assay concentration of 1 uM in 100 mM Tris buffer, pH 8.0, containing 0.01% Tween-20 and 1:1000 SYPRO orange dye. The final assay volume is 10 ul, with or without 200 uM of either NAD+ or NADH. Compounds were added 1:5 from appropriate stock solutions in 10% (v/v) DMSO to comprise either 50 or 250 uM final concentrations. Heat denaturation curves were recorded using a RT-PCR instrument (Mx3005p, Agilent) applying a temperature gradient of 2 degree C/min. Analysis of the data was performed using DSF Analysis vers. 2.5 (ftp://ftp.sgc.ox.ac.uk/pub/biophysics) and Prism 5.0 (GraphPad Software, Inc.)
Turning to `COCCNC(=O)C1CCC(Cn2c(=S)[nH]c3ccccc3c2=O)CC1` (centres undefined), the thermal shift (delta Tm) was 3.7 C (active).
`Cc1cccc(-n2cnc3cc(C(=O)N4CCCCC4)ccc32)c1`: the thermal shift (delta Tm) was 7.3 C (active).

Staying with this assay, now noted: Recombinant HPGD thermal shift, SYPRO orange DSF, measured here: delta Tm with NADH cofactor, at 250 µM, stronger effect = higher value.
Consider `COCCNC(=O)C1CCC(Cn2c(=S)[nH]c3ccccc3c2=O)CC1` (centres undefined), for which the thermal shift (delta Tm) amounted to 4.7 C.
Turning to `Cc1cccc(-n2cnc3cc(C(=O)N4CCCCC4)ccc32)c1`, the thermal shift (delta Tm) came out at 13.5 C.
